Targets with a hit are over-represented here; the source holds about 8,800 in all. About 0.5% of all pairs of compound and target were hits.
compound: O=C1NC(=O)C(c2cnc3ccccn23)=C1c1cn2c3c(cc(F)cc13)CN(C(=O)N1CCCCC1)CC2; experiment: log2 fold change, soluble protein after heating vs DMSO (PISA); higher = thermal stabilisation; K562 lysate, 10 uM; active = over 0.2 and 3.5 SD of the protein, either way, in both replicates (recomputed)
Procedure, shortened: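 Following dounce homogenisation of K562 pellets in PBS pH 7.4 with 1 mM MgCl2, crude extract at 1 mg/mL protein was incubated for 30 min with 10 μM compound. Aliquots were then heated for 3 min over 48°C-58°C and pooled, NP-40 was added to 0.5% at 4°C, and soluble protein was recovered as the supernatant at 21,000xg for 90 min. Channel-sum-equalised TMTpro 16plex LC-MS/MS quantified this protein. Each value, from duplicates, is a log-two fold change in thermal stability relative to solvent controls.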

UniProt Q9UJC5, sequence (Q9UJC5 whole entry, looked up): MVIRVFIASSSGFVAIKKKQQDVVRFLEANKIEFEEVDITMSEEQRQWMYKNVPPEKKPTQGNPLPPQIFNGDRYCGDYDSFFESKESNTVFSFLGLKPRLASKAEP
UniProt Q15208, sequence (Q15208 whole entry, looked up): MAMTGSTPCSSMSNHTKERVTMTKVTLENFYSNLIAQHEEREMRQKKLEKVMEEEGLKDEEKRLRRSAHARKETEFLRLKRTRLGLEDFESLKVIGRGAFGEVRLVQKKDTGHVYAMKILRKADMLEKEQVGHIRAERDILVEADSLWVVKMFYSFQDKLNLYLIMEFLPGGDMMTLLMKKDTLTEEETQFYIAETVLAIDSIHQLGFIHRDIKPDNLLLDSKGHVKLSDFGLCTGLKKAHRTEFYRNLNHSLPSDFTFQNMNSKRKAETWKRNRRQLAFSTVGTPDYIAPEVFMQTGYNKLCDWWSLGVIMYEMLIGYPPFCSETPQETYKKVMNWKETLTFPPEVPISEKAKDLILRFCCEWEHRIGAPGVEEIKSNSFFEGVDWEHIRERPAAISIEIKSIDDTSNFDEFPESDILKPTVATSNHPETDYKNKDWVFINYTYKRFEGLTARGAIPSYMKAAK
UniProt Q9NTJ3, sequence (Q9NTJ3 whole entry, looked up): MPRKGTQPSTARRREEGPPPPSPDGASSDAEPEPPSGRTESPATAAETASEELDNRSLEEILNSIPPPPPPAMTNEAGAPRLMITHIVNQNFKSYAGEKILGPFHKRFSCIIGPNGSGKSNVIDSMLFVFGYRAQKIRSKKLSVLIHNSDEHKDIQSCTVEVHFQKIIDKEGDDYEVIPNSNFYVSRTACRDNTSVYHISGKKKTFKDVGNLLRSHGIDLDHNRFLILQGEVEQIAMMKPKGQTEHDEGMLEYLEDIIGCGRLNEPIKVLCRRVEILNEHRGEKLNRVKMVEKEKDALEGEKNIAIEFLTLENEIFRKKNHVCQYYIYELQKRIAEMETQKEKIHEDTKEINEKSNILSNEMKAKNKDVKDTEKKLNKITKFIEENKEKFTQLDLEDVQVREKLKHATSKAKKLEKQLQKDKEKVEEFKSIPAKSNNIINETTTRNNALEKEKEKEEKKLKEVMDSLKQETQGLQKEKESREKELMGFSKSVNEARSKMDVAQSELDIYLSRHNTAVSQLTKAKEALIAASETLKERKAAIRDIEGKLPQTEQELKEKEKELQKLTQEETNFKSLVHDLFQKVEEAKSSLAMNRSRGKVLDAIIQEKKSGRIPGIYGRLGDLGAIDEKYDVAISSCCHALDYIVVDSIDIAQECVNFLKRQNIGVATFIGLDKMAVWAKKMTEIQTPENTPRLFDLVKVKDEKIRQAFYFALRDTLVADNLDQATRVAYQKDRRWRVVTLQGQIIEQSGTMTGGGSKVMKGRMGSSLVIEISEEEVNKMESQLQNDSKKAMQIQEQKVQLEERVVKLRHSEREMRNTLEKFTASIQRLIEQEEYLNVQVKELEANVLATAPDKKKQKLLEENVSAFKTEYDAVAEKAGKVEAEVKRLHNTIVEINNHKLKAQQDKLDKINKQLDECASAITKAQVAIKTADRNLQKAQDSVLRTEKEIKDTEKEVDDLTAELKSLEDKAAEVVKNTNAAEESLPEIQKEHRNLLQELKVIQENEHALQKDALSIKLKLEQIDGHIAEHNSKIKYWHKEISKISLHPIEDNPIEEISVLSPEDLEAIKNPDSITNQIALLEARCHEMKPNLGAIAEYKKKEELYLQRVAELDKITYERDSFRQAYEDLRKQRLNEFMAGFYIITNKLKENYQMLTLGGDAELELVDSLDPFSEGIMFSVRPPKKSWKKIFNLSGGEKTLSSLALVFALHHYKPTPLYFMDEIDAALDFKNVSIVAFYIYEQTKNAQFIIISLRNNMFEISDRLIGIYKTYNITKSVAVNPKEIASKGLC
UniProt Q9UNE7, sequence (Q9UNE7 whole entry, looked up): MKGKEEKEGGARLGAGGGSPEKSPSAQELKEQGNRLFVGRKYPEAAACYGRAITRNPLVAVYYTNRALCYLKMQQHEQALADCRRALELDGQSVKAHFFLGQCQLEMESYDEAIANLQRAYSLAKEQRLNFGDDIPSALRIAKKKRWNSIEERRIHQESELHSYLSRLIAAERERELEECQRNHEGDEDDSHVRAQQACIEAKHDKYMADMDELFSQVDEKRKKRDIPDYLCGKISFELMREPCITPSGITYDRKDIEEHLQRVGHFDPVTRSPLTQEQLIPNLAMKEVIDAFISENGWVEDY
UniProt P52630, sequence (P52630 whole entry, looked up): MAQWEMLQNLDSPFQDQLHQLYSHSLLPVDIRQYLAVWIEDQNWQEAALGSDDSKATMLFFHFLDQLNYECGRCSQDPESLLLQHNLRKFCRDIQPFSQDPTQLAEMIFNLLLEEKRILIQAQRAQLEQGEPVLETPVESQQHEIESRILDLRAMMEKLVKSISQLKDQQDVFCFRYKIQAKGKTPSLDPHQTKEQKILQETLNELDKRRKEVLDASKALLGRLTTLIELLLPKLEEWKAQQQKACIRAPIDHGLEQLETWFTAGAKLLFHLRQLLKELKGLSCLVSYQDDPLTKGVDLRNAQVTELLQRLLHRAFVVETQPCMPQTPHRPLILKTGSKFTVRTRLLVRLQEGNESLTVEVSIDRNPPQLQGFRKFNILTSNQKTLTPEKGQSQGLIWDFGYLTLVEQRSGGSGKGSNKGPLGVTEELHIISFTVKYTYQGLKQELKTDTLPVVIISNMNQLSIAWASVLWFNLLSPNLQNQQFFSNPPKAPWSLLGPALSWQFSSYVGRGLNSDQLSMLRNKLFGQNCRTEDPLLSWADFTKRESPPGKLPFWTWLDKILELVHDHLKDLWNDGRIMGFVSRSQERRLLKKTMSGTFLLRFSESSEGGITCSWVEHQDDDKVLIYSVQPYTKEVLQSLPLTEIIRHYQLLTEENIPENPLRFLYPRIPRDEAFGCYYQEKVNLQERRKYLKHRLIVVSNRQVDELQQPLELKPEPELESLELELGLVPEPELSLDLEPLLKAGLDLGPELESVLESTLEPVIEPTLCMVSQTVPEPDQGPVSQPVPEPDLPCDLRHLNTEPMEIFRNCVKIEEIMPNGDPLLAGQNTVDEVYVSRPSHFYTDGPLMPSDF
UniProt O95793, sequence (O95793 whole entry, looked up): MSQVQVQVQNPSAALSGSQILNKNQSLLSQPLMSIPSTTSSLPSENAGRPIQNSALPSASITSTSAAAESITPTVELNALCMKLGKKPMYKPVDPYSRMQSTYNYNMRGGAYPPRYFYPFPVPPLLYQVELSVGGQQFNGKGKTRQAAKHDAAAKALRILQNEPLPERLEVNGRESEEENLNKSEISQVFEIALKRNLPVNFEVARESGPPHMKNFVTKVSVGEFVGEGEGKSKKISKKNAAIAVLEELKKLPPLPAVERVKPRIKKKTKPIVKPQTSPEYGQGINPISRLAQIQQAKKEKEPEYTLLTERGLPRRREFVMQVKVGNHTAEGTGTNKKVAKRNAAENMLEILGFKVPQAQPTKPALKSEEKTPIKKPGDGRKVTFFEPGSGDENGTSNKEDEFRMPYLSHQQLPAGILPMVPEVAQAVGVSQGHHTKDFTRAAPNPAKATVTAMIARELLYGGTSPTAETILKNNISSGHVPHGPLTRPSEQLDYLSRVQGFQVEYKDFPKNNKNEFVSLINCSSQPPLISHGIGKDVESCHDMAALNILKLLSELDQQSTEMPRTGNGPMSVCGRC
UniProt Q86XZ4, sequence (Q86XZ4 whole entry, looked up): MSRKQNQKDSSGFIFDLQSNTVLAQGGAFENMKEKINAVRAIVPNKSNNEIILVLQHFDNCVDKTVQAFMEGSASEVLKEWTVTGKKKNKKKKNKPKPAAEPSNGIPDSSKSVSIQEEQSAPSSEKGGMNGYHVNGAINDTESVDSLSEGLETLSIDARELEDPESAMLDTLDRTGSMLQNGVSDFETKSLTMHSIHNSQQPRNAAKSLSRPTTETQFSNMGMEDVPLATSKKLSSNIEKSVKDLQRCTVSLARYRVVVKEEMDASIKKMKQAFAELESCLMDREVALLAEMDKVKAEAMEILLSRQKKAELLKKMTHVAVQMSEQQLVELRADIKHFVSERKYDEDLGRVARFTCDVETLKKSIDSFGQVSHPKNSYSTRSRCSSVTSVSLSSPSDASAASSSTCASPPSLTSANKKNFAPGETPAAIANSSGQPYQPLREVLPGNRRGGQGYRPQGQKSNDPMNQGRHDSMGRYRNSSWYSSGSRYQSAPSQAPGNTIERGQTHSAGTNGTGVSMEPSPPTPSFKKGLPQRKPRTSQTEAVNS
UniProt Q9P289, sequence (Q9P289 whole entry, looked up): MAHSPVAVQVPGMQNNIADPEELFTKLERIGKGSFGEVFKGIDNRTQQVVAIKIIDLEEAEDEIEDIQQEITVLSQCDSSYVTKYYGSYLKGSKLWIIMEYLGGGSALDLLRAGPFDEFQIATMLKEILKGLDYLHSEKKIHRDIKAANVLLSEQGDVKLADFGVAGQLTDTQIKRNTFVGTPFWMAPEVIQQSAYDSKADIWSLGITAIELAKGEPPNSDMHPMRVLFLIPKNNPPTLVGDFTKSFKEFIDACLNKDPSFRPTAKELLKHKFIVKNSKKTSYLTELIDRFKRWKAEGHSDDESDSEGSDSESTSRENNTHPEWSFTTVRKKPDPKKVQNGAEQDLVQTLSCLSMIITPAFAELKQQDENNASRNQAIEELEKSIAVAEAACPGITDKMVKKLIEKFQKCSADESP
UniProt Q14542, sequence (Q14542 whole entry, looked up): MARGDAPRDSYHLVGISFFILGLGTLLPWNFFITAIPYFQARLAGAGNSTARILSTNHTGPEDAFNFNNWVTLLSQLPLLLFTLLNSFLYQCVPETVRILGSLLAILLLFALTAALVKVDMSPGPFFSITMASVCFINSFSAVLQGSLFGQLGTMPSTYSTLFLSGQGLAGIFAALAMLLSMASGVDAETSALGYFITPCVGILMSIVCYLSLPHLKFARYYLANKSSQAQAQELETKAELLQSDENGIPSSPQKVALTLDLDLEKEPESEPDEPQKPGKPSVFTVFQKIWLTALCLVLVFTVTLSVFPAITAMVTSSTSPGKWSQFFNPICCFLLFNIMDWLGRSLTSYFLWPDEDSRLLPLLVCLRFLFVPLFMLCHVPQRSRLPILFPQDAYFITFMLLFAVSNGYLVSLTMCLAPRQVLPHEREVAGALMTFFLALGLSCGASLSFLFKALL

log2 fold change, inactive:
SPNS1 (UniProt Q9H2V7) -0.025, SRM (UniProt P19623) 0.052, STOML2 (UniProt Q9UJZ1) 0.028, SFN (UniProt P31947) -0.026, SMC1B isoform 3 (UniProt Q8NDV3) 0.026, STK24 (UniProt B4DR80) -0.033, STAU1 (UniProt O95793) -0.009, SPATS2 (UniProt Q86XZ4) -0.049, SMC4 (UniProt Q9NTJ3) -0.015, STK38 (UniProt Q15208) -0.029, SMG6 (UniProt Q86US8) -0.012, SMARCA4 (UniProt P51532) -0.028, SSBP3 (UniProt Q9BWW4) 0.088, STAT2 (UniProt P52630) -0.017, STUB1 (UniProt Q9UNE7) 0.006, SHKBP1 (UniProt Q8TBC3) 0.01, SSB (UniProt P05455) 0.032, SMG7 (UniProt Q92540) -0.035, SMG1 (UniProt Q96Q15) -0.006, SRRT (UniProt Q9BXP5) -0.008, SHC1 isoform 6 (UniProt P29353) -0.055, SH3BGRL2 (UniProt Q9UJC5) 0.099, SP1 (UniProt P08047) 0.081, SHCBP1 (UniProt Q8NEM2) -0.009, SH3BP5L (UniProt Q7L8J4) 0.051, SYNRG (UniProt Q9UMZ2) -0.002, STK26 (UniProt Q9P289) -0.045, SMC2 (UniProt O95347) -0.01, SLC11A2 isoform 3 (UniProt P49281) 0.013, SYF2 (UniProt O95926) -0.014, SMC6 (UniProt Q96SB8) 0.019, SLC29A2 (UniProt Q14542) 0.031, SNAP23 (UniProt O00161) -0.016

Reference: the supplement of paper PMC10849652
